Screening results: PubChem, National Center for Advancing Translational Sciences (NCATS)
The list is not random: actives were taken first. Their share in the collection is about 9.3%.
Rab9 prom act = activators of Rab9 promoter | Huh7 Rab9 promoter-luciferase reporter, luminescence, 24 h | Potency, µM (top dose mostly 9.22 µM), for the others: at the top dose activation, negative = inhibition, hits mostly activators | hit rate 2.8% among 320,000; note: % of control where 0% means no effect; nearly all actives have a fitted effect of over 60% in size
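Using Huh7 cells stably transfected with Rab9 promoter–luciferase, compounds were incubated 24 h at 37 °C, 5% CO2; luciferase luminescence was read 10 min after reagent addition.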
NPC1 prom act = activates the NPC1 promoter. Potency, µM (doses to about 9.22 µM), for inactives: at the highest dose activation, usual class: activators. Huh7 NPC1 promoter luciferase reporter, 24 h. AID 485313. hit rate 2.4% among 320,000; note: % of control where 0% means no effect; nearly all actives have a fitted effect of over 60% in size
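Quantitative HTS used a cell-based reporter: Huh7 cells stably bearing the NPC1 promoter upstream of luciferase were treated with compounds for 24 h, and promoter activation was read as luminescence.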
ELG1 genotox = genotoxicity induction in ELG1-luciferase HEK293T cells. HEK293T ELG1-luciferase reporter, luminescence, 16 h. Potency, µM (highest dose often 46 µM), inactives show at the highest dose activity change, positive = activation, actives largely listed as activators. hit rate 1.3% among 330,000; note: % of control where 0% means no effect; nearly all actives have a fitted effect of over 60% in size
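DMSO vehicle served as control against compound-treated ELG1-luciferase HEK293T cells; exposure lasted 16 hr at 37 °C and 5% CO2, followed by ONE-Glo luminescence detection after 30 min.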
ELG1 repair inh = ELG1-dependent DNA repair inhibition. HEK293T ELG1-luciferase reporter, luminescence, 16 h; DNA damage induced by 5-fluorouridine. Potency, µM (titrated, usually from 46.1 µM), for inactives: at the top dose activity change, negative = inhibition, most hits filed as inhibitors. hit rate 2.3% among 330,000. AID 504467; note: % is set by controls: 0 for no effect and ±100 for the full control effect; nearly all actives have a fitted effect of over 55% in size
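Quantitative HTS, concentration-response format. 2,000 cells/well co-treated with 5-fluorouridine and compound, 16 hr in 5% CO2 at 37 °C; ONE-Glo luminescence read after 30 min.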
FLuc counter = inhibits or activates purified firefly luciferase, miR-21 counter-screen | P08659 | purified FLuc, Km substrates, luminescence inhibition | Potency, µM (series often up to 57.5 µM), for inactives: top-dose activity change, negative = inhibition, actives largely listed as inhibitors | hit rate 6.9% among 360,000;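 note: plate controls were vehicle for no effect and reference inhibitor for full effect; nearly all actives have a fitted effect of over 55% in size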
Target sequence (P08659 whole entry, looked up): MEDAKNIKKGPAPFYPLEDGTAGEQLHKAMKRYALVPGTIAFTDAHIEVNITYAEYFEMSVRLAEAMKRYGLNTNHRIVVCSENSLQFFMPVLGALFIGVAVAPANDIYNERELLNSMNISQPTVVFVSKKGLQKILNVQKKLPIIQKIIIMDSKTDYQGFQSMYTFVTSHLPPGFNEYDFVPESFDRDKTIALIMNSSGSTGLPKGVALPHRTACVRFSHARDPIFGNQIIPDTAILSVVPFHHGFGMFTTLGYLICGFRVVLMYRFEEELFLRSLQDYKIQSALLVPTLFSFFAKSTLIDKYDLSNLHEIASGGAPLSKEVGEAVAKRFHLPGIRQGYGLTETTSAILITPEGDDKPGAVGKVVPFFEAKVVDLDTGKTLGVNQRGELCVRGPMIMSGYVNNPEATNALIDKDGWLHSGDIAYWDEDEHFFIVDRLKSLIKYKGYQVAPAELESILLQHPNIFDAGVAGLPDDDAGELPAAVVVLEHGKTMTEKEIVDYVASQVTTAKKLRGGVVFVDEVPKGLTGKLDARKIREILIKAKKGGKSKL
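Biochemical qHTS of compounds, final roughly 60 µM downward over six points, against 10 nM purified firefly luciferase using Km concentrations of substrates (10 uM D-luciferin, 10 uM ATP) in Tris acetate pH 7.5 buffer; luminescence output.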
SMN2 splice enh = SMN2 splice variant enhancement | hit rate 2.8% among 210,000 | HEK293 SMN2-luciferase splicing reporter, luminescence, 30-36 h | AID 1458 | Potency, µM (doses to about 46.1 µM), for inactives: at the highest dose activity change, positive = activation, hits mostly activators; note: % of control where 0% means no effect; nearly all actives have a fitted effect of over 55% in size
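HEK293 cells carry an SMN2 […]–luciferase reporter in which exon 7 inclusion puts luciferase in frame. Cells were plated 10-12 h before compound addition, then incubated 30-36 h at 37C. ONE-Glo luminescence was read; sodium butyrate at 4.5 mM final served as control.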
* hit, by the source's call; ? = inconclusive; . = no result shown. Calls come from the whole dose curve; as a rule, active = well fitted curve in the direction sought with a large enough effect; inconclusive = small, poorly fitted or top-dose-only effect, or another doubt; inactive = no such curve, though single readings can be large; an effect the other way counts as inactive or inconclusive. Potency is the fitted concentration of half-maximal effect.

SMILES	Rab9 prom act	NPC1 prom act	ELG1 genotox	ELG1 repair inh	FLuc counter	SMN2 splice enh
Cc1ccc(C)c(/C=N/Nc2ccccn2)c1	-1%	-11%	14%	12%	?	19%
Cn1ccnc1Sc1ccc(/C=N/NC(=O)c2ccccc2O)cc1[N+](=O)[O-]	1%	3%	7%	?	5.4µM*	-7%
Nc1cc(=O)nc(SCC(=O)Nc2ccc(F)cc2)n1-c1ccc(Cl)cc1	.	.	.	.	-3%	3%
Cc1cc(NC(=O)CCC(=O)NNC(=O)c2ccc(C(C)(C)C)cc2)no1	11%	4%	8%	?	2.4µM*	5%
O=C1OC(C(=O)Nc2ccccc2)Cc2ccccc21 (configuration not stated)	?	16%	11%	?	17µM*	16%
Clc1ncnc2c1oc1ccccc12	-1%	1%	?	?	9.5µM*	13µM*
Cc1c(NC(=O)c2cc(-c3ccccc3)on2)c(=O)n(-c2ccccc2)n1C	-4%	-3%	-7%	4%	-1%	31%
CCCCCn1c(NCc2ccccc2OC)nc2ccccc21	.	.	.	.	-18%	2%
CC(C)NC(=O)C1CCN(c2ccc(S(=O)(=O)N3CCOCC3)cc2Cl)CC1	-7%	-5%	-4%	-15%	5%	.
CCn1nc(C(=O)Nc2ccc3nc(C)sc3c2)c2ccccc2c1=O	1%	5%	2%	?	?	4µM*
COc1ccc(-c2nn(-c3ccccc3)cc2C(=O)Nc2cccc(S(=O)(=O)NC3=NCCC3)c2)cc1	.	.	-4%	23µM*	.	.
Cc1nc2nc(SCc3c(F)cccc3Cl)nn2c(C)c1Cc1ccccc1	.	.	.	.	5.4µM*	.
N#C/C(=C(/O)c1ccco1)c1nc2ccccc2s1	3.2µM*	2.2µM*	14%	?	8.5µM*	25%
CCC(=O)N1CCc2cc(-c3csc(NC(=O)c4ccco4)n3)ccc21	22%	18%	-15%	?	?	.
CCn1nnnc1SCC(=O)Nc1ccc2c(c1)OCCO2	?	2.8µM*	?	?	15µM*	11µM*
CCN(CC)S(=O)(=O)c1ccc2oc(SCC(=O)Nc3cc(C)on3)nc2c1	-2%	-6%	-1%	10µM*	-1%	.
COc1ccc(N2CCN(C(=O)CSc3nnc4c(C)cc5ccccc5n34)CC2)cc1	-3%	-2%	-15%	23µM*	-2%	-29%
CSc1nsc(SC)c1C(=O)Nc1ccc(C(C)(C)C)cc1	13%	16%	0%	18µM*	11µM*	.
NC(=O)c1ccsc1NC(=O)COC(=O)c1cc(Cl)ccc1O	-3%	-3%	0%	18%	4.3µM*	.
Cc1ccc(C)c(NC(=O)Cc2nc(CNCC(C)C)cs2)c1	-1%	2%	-1%	-7%	0%	.
N#Cc1c(NC(=O)c2cccc(S(=O)(=O)Nc3ccc(C(=O)O)cc3)c2)sc2c1CCCC2	0%	-1%	8%	?	19µM*	.
COc1ccccc1CNC(=O)c1ccc2nc(N3CCCCC3)sc2c1	.	.	.	.	?	-13%
COc1ccc(NS(=O)(=O)c2cc(C(=O)N3CCN(C/C=C/c4ccccc4)CC3)ccc2C)cc1	-10%	-7%	-8%	?	4%	.
CCOc1cc(C(=O)NCCc2sc(-c3ccc(F)cc3)nc2C)cc(OCC)c1OCC	.	.	.	.	-10%	.
Cn1ncc([N+](=O)[O-])c1C(=O)Nc1ccc2c(c1)OCCO2	2%	0%	9%	?	?	-11%
SMILES	Rab9 prom act	NPC1 prom act	ELG1 genotox	ELG1 repair inh	FLuc counter	SMN2 splice enh
CCN1CCN(Cc2ccc(NC(=O)c3cc(NC(=O)c4ccno4)cc(OC)c3)cc2C(F)(F)F)CC1	-6%	-3%	-3%	2%	-3%	.
Cc1c(CC(=O)N2CCC(C(N)=O)CC2)c(=O)oc2cc3c(cc12)CCC1(CCCCC1)O3	-6%	6%	-5%	-27%	19µM*	.
Cn1c(C(=O)Nc2ccc3c(c2)OCO3)cc2sccc21	1.6µM*	1.4µM*	?	?	3.4µM*	13µM*
N#CCCN(C(=O)COC(=O)C1CCN(S(=O)(=O)c2cccs2)CC1)c1ccccc1	-6%	-3%	0%	-13%	-1%	.
O=C(Nc1cccc(-c2nc3ccccc3s2)c1)c1cc(=O)c2ccccc2o1	-1%	0%	13%	9.2µM*	-4%	1%
CC1=NN(c2ccccc2)C(=O)/C1=C\C=C1/N(C)c2ccccc2C1(C)C	-2%	0%	-9%	?	?	-22%
CSCCC(NC(=O)c1ccccc1Cl)C(=O)NCC(c1cccs1)N(C)C (configuration not stated)	3%	-3%	2%	10%	4%	.
Cc1ccc(S(=O)(=O)NCCS(=O)(=O)N2CCN(c3ccc(F)cc3)CC2)cc1	-5%	-6%	-5%	0%	0%	.
CC(=O)c1ccc(OCc2cc(C(=O)N(C)Cc3nc4c(C)cccc4[nH]3)no2)cc1	-5%	-10%	-9%	-15%	0%	.
COc1ccc(NC(=O)c2cn(-c3ccccc3)nc2-c2ccncc2)cc1	-2%	-5%	-8%	?	?	-3%
CC(=O)Nc1ccc(Oc2ccc(-c3noc(C)n3)cc2)cc1	.	.	.	.	-9%	5%
CCc1ccccc1NC(=O)c1cc2sccc2n1C	?	1%	3%	16%	?	10%
Cc1ccc2nc(NC(=O)CCNS(=O)(=O)c3ccc(Br)s3)sc2c1	4%	1%	-4%	-18%	19µM*	-11%
CCC(C)(C(=O)NC1CCCC1)N(Cc1cccs1)C(=O)c1ccc2c(c1)OCO2 (configuration not stated)	-2%	-4%	-6%	-3%	-1%	-5%
CCCc1ccc(OCc2ccc(C(=O)N3CCN(c4ccccn4)CC3)o2)c(OC)c1	?	?	-31%	16µM*	?	?
CN(C)c1ccc(-c2nnc(-c3ccccc3F)o2)cc1	0.45µM*	0.35µM*	?	?	1.2µM*	.
Cc1nc2ccc(NC(=O)c3ccccc3)cc2s1	2.8µM*	2.8µM*	?	?	19µM*	22µM*
COc1cccc(OC)c1C(=O)Nc1nc2c(s1)CCc1ccccc1-2	.	.	.	.	-1%	11%
Cn1c(C(=O)N2CCC(C(N)=O)CC2)cc2cc(Cl)ccc21	16%	-2%	0%	-9%	2%	.
